Results reported in PubChem BioAssay AID504406 (Broad Institute, 2011).
The whole screen tested about 320,000 compounds, of which about 190 (0.059%) were called active. The list comes from a sample in which actives are over-represented; it also holds similar structures and randomly drawn compounds. Values without a mark were called inactive. No stated cut-off is given here; in the data, active means inhibition above about 10% (passing the limit was not always enough); inconclusive means no clear call, values can overlap the other calls.

The molecules below were run against UDP-galactopyranose mutase (Mycobacterium tuberculosis (strain ATCC 25618 / H37Rv)) (UniProt P9WIQ1) (assay: M. tuberculosis UGM enzyme inhibitors, primary screen, biochemical, fluorescence polarization, single point (AID 504406)). Details: purified UGM, fluorescence polarization probe displacement; at 10 µM; stronger effect = higher value.
UDP-galactopyranose mutase (Mycobacterium tuberculosis (strain ATCC 25618 / H37Rv)), sequence (P9WIQ1 whole entry, looked up): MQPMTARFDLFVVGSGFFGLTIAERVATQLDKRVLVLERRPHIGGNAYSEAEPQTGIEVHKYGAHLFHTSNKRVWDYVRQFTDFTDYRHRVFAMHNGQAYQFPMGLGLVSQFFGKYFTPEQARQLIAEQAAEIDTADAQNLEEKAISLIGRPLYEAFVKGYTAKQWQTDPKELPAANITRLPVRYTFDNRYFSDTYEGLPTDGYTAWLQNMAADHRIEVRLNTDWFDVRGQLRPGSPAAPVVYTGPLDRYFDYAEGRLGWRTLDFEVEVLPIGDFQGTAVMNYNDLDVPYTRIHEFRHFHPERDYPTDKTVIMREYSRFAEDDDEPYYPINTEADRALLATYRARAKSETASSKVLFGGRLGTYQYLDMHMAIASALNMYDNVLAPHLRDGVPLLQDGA

SMILES | inhibition
COC(=O)C1(C)CC1(c1ccccc1)c1ccccc1 (stereo unspecified) | -0.587%
Cc1c(Cl)cccc1NC(=O)CCC(=O)N/N=C/c1ccco1 | 2.71%
O=C(COc1cc(Cl)c(Cl)cc1Cl)NCCc1ccccn1 | 1.96%
COc1cccc(NC(=S)N(CCc2c(C)[nH]c3ccccc23)Cc2ccco2)c1 | 5.05%
Cc1[nH]c2ccccc2c1CCN(Cc1cccs1)C(=S)NC(C)(C)C | 1.01%
CCc1ccc(C(=O)N2CCN(S(=O)(=O)c3sc(C(=O)O)c(C)c3C(=O)O)CC2)cc1 | 2.51%
CCN(CC)S(=O)(=O)c1ccc(N2CCCC2)c(NS(=O)(=O)c2cccs2)c1 | -0.858%
CCc1ccc2c(c1)C1(NN=C(c3ccccc3)S1)C(=O)N2 (stereo unspecified) | 1.69%
O=C1NC(=O)C(c2ccc(Cl)cc2)N1 (stereo unspecified) | 0.455%
O=C(CN1C(=O)COc2ccc(Cl)cc21)N1CCOCC1 | -2.04%
CCN1CC=C2C(C#N)=C(N)C(C#N)(C#N)[C@H](c3ccoc3)[C@H]2C1 | 13.1% (active)
CCc1c(C)[nH]c(=S)c(C#N)c1C | 1.29%
Oc1ccc2ccc3cccc[n+]3c2c1 | 45.7% (active)
CC(C)(C)CN1CCNC(=O)C1CC(=O)NC1Cc2ccccc2C1 (stereo unspecified) | -0.537%
COc1cccc(NC(=O)CN(C)CC(=O)c2c(N)n(Cc3ccccc3)c(=O)n(C)c2=O)c1 | 3.19%
COc1ccc(CCN2C(=O)c3[nH]nc(-c4ccccc4O)c3C2c2ccc(C)cc2)cc1OC (stereo unspecified) | 2.57%
O=C(NNC1=NCCC1)c1cccc(S(=O)(=O)N2CCCCC2)c1 | 2.86%
CN1C(=O)c2cccc3c(N)ccc(c23)C1=O | 24.4% (active)
COc1ccccc1/C=C/C(=O)OCC(=O)NC1CCCCCC1 | -0.893%
CCCn1c2ccccc2c2cnn(CC(=O)NCCCN3CCCCC3CC)c(=O)c21 (stereo unspecified) | -1.26%
COc1cccc(CNS(=O)(=O)c2ccc3c(c2)N(C(C)=O)CCS3)c1 | 0.635%
COCCn1c(SCc2nc3cc(OC)c(OC)cc3c(=O)[nH]2)nnc1-c1ccncc1 | 0.376%
COCCN(C(=O)C(C)C)c1nnc(-c2ccc(C(C)(C)C)cc2)s1 | 2.82%

SMILES | inhibition
O=c1c2cc(-c3ccccc3)sc2nc2n1N=C(c1cccs1)CS2 | 0.0849%
COc1ccc2c(c1)c(=O)c(C(=O)c1ccc(Cl)cc1)cn2CC(=O)Nc1ccc(F)cc1 | -1.48%
Cc1nn(C)cc1N1C(=O)c2cccc3c(N)ccc(c23)C1=O | 31.9% (active)
CCOc1c(Nc2cccc(Cl)c2)c(=O)c1=O | 1.65%
CC1CC(NC(=O)/C(C#N)=C/c2ccc[nH]2)CC(C)(C)C1 (stereo unspecified) | -0.655%
NS(=O)(=O)c1ccc(NC(=O)COC(=O)C2(c3ccc(F)cc3)CCCC2)cc1 | -2.39%
CCCCCCCCc1c(O)nc(-n2[nH]c(C)c(CCO)c2=O)[nH]c1=O | 2.37%
CCOc1ccccc1-n1c(SCC(=O)N2CCCC2)nnc1-c1ccoc1C | 0.65%
COc1cccc(-c2ccc3c(c2)S(=O)(=O)c2cccc(C(=O)O)c2C3=O)c1OC | -0.479%
Cc1cc(C)cc(N(CC(=O)NCC2CCCO2)S(=O)(=O)c2c(C)noc2C)c1 (stereo unspecified) | -1.07%
COc1ccc(/C=C/C(=O)OCC(=O)NC2CCCCCC2)cc1OC | 29.9% (active)
COc1ccc(NC(=O)CN(Cc2ccccc2)S(C)(=O)=O)cc1OC | -0.501%
C/C=C/c1ccc(OCC(O)CN2CCCCCCC2)c(OC)c1 (stereo unspecified) | -2.18%
O=C(CN1C(=O)c2ccc([N+](=O)[O-])cc2C1=O)Nc1nnc(C2CC2)s1 | 0.737%
COc1ccccc1NC(=O)N1CCCC1C(=O)NCc1cccs1 (stereo unspecified) | 0.501%
COc1cccc(/C=N/NC(=O)C(=O)N2CCCC2)c1 | -1.54%
O=C(O)C1CC=CCC1C(=O)NCCc1ccccc1 (stereo unspecified) | -0.437%
CC(=O)Nc1ccc(NC(=O)C2CCCN2S(=O)(=O)c2cccc(C(F)(F)F)c2)cc1 (stereo unspecified) | -2.31%
CCn1c(SCC(=O)Nc2sc(C)c(C)c2C#N)nnc1C1CC1 | 2.46%
COc1cc(CC(=O)N2CCC(n3nccc3NC(=O)C3CC3)CC2)cc(OC)c1OC | 0.38%
CCOC(=O)N1CCC(Nc2c(NCCCN3CCN(CC)CC3)c(=O)c2=O)CC1 | -1.72%
Cc1cc(C(C)(C)C)cc(S(=O)(=O)Nc2ccc(C(=O)O)cc2)c1C | 20% (active)
COC(=O)/C=C(\Oc1ccccc1)C1(O)CCCCC1 | -0.0675%

SMILES | inhibition
COc1ccc([N+](=O)[O-])cc1NC(=O)c1ccc(N(Cc2ccccc2C)S(C)(=O)=O)cc1 | 0.0791%
CCOc1ccc(CCNC(=O)COC(=O)c2ccc(F)c(S(=O)(=O)N3CCOCC3)c2)cc1OCC | 0.417%
O=C(c1ccc(Cl)c(S(=O)(=O)N2CCCCCC2)c1)N1CCN(c2ccc(O)cc2)CC1 | 0.826%
O=C(NCc1cccnc1)Nc1cccc(NC(=O)NCc2cccnc2)c1F | -4.12%
O=C(O)CCS(=O)(=O)c1ccc(-c2ccccc2)cc1 | 0.58%
O=C(NCc1ccco1)C1CCCN1S(=O)(=O)c1ccccc1C(F)(F)F (stereo unspecified) | 5.45%
Cc1nc(NCc2ccccc2)c(C(N)=O)c2c1COC(C)(C)C2 | -0.415%
CCc1ccccc1NC(=S)Nc1cc(OC)c(NC(=O)C(C)C)cc1OC | 0.622%
CCOCCN(C=O)c1cccc(OC)c1 | -2.42%
COc1ccc(N(CC(=O)NC2CCCCC2)C(=O)CNC(=O)c2ccco2)c(OC)c1 | 2.4%
COCCNc1nc2nonc2nc1N(C)Cc1ccc(C)cc1 | 0.32%
Cc1ccc(C(=O)CSc2nc3ccccc3c(=O)n2N)o1 | -2.34%
N#CC1=C(N)C(C#N)(C#N)[C@H](c2ccsc2)[C@H]2COCC=C12 | 0.548%
CN1CCN(S(=O)(=O)c2cccc(C(=O)N3CCc4ccccc43)c2)CC1 | 2.67%
Cc1nnc(Nc2ccccc2F)s1 | -1.25%
Cc1cc(NC(=O)CCS(=O)(=O)c2ccc(F)cc2)no1 | 1.59%
COc1ccccc1NC(=O)C(C)OC(=O)c1ccc(-n2cnnn2)cc1 (stereo unspecified) | -1.34%
O=C(c1ccco1)N1CCN(C(=O)C2CCCN(S(=O)(=O)c3cccc4nsnc34)C2)CC1 (stereo unspecified) | 1.18%
CC(=O)N1CC2(C)CN(C(C)=O)CC(C)(C1)C2=O | -1.57%
Cc1ccc(N)cc1-n1c(C)ccc1C | -4.8%
O=C(CCCN1C(=O)c2ccccc2C1=O)Oc1ccc(Cl)cc1 | 1.46%
CC(OC(=O)c1ccc2noc(-c3ccccc3)c2c1)C(N)=O (stereo unspecified) | 1.01%
CCOC(CNC(=O)C1CCN(S(=O)(=O)c2ccc3nc4c(c(C(=O)O)c3c2)CC(C)CC4)CC1)OCC (stereo unspecified) | -0.608%

SMILES | inhibition
Nc1ccc2nc3c(=O)[nH]c(=S)[nH]c3nc2c1 | 15.2% (active)
CC(C)N1C(=S)SC(C)(C)C1n1oc(=O)n(-c2ccc(Cl)c(Cl)c2)c1=O (stereo unspecified) | -0.52%
Cc1ccc(CCn2c3c(c4ccccc42)CN(C)CC3)cn1 | 0.129%
COc1cc(/C=C/C(=O)OCC(=O)NC2CC2)cc(OC)c1OC | 0.117%
O=C(CSc1nnnn1-c1ccc(O)cc1)N1N=C(c2ccc3ccccc3c2)CC1c1ccccc1 (stereo unspecified) | -0.544%
COc1cc(S(=O)(=O)N(Cc2cccs2)C2CC2)ccc1-n1cnnn1 | -0.867%
COc1ccccc1CNC(=O)c1ccc(N(C)S(=O)(=O)c2ccc(C)cc2)cc1 | -1.48%
O=C(CC1Oc2ccccc2NC1=O)NCCCN1CCN(Cc2ccccc2)CC1 (stereo unspecified) | -0.871%
O=C(OCc1cc(=O)n2ccsc2n1)C1(c2ccc(Cl)cc2)CC1 | -0.701%
O=C(NCc1nnc(SCC(=O)N2CCCc3ccccc32)o1)c1ccccc1F | -0.239%
COc1ccc(N(C(=O)c2ccc(C)cc2)S(=O)(=O)c2cccs2)cc1 | 0.9%
Cn1c(=O)c2c(nc(OCc3cccnc3)n2Cc2ccccc2)n(C)c1=O | 7.96%
O=C(NCC#CCSc1nnc(-c2cccc3ccccc23)o1)c1cccs1 | 0.904%
Cn1c(CC2Sc3ccccc3NC2=O)nnc1SCC(=O)c1ccc(Cl)cc1 (stereo unspecified) | 1.26%
CSCCC(NS(=O)(=O)c1ccc2c(c1)oc(=O)n2C)C(=O)NCc1ccccc1 (stereo unspecified) | 7.62%
CC(C)C[C@@H](COc1ccccc1)N1CCN(CC(C)C)CCC1=O | 1.36%
CCCCN(C(=O)CCNC(=O)NC12CC3CC(CC(C3)C1)C2)c1c(N)n(CCCC)c(=O)[nH]c1=O | 3.96%
CCOC(=O)C1(Cc2cccc(OC)c2)CCCN(C(=O)CCSC)C1 (stereo unspecified) | 1.34%
CC1CC(=O)N(CC(=O)Nc2cccc(Cl)c2)c2ccccc2S1(=O)=O (stereo unspecified) | -0.479%
Cc1ccc2c(c1)C1CN(C)CCC1N2S(=O)(=O)c1ccc(Oc2ccc([N+](=O)[O-])cc2)cc1 (stereo unspecified) | 3.72%
O=C(Cc1cccs1)NCc1cccc(C(F)(F)F)c1 | 0.316%
CC(OC(=O)CCC(=O)c1ccccc1)C(=O)Nc1ccc(F)cc1 (stereo unspecified) | 0.19%
